Rab9 prom act: qHTS Assay for Rab9 Promoter Activators; Huh7 Rab9 promoter-luciferase reporter, luminescence, 24 h; actives 2.8% (n = 320,000); Potency, µM (titrated, usually from 9.22 µM), for inactives: at the highest dose activation, negative = inhibition, usual class: activators; further: % of control where 0% means no effect; nearly all actives have a fitted effect of over 60% in size
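Stable Rab9-luc Huh7, 1500 cells/well, 2 h settle; cmpd in DMSO, 24 h, 37 °C/5% CO2; luciferase reagent 10 min RT; luminescence.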
SMN2 splice up: qHTS Assay for Enhancers of SMN2 Splice Variant Expression; HEK293 SMN2-luciferase splicing reporter, luminescence, 30-36 h; Potency, µM (titrated, usually from 46.1 µM), for the others: top-dose activity change, positive = activation, hits mostly activators; actives 2.8% (n = 210,000); further: % of control where 0% means no effect; nearly all actives have a fitted effect of over 55% in size
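HEK293 cells carry an SMN2 minigene-luciferase reporter in which exon 7 inclusion puts luciferase in frame. Cells were seeded at 2000 cells/well, attached for 10-12 hours, then exposed to compounds for 30-36 hours at 37C before ONE-Glo luminescence.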
Luc counter: Counterscreen for Luciferase (Kinase-Glo TM) Inhibition; Luciferin 4-monooxygenase (Photuris pensylvanica), Q27757; Kinase-Glo luciferase, ATP luminescence, 8 min; AID 1379, 2008; actives 0.28% (n = 200,000); Potency, µM (titrated, usually from 38.3 µM), for the others: at the top dose activity change, negative = inhibition, actives largely listed as inhibitors; further: on the % scale 0 is the no-effect control and ±100 the full control effect; nearly all actives have a fitted effect of over 60% in size
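Inhibition of Kinase-Glo luciferase light generation was assessed at 10 uM ATP in pH 7.2 imidazole buffer, with luminescence measured after eight minutes at ambient temperature.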
FLuc counter: qHTS profiling assay for firefly luciferase inhibitor/activator using purifed enzyme and Km concentrations of substrates (counterscreen for miR-21 project); Luciferin 4-monooxygenase (Photinus pyralis), P08659; purified FLuc, Km substrates, luminescence inhibition; Potency, µM (doses to about 57.5 µM), for inactives: at the top dose activity change, negative = inhibition, hits mostly inhibitors; actives 6.9% (n = 360,000); AID 588342, 2011;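 further: plate controls were vehicle for no effect and reference inhibitor for full effect; nearly all actives have a fitted effect of over 55% in size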
Target sequence (P08659 whole entry, looked up): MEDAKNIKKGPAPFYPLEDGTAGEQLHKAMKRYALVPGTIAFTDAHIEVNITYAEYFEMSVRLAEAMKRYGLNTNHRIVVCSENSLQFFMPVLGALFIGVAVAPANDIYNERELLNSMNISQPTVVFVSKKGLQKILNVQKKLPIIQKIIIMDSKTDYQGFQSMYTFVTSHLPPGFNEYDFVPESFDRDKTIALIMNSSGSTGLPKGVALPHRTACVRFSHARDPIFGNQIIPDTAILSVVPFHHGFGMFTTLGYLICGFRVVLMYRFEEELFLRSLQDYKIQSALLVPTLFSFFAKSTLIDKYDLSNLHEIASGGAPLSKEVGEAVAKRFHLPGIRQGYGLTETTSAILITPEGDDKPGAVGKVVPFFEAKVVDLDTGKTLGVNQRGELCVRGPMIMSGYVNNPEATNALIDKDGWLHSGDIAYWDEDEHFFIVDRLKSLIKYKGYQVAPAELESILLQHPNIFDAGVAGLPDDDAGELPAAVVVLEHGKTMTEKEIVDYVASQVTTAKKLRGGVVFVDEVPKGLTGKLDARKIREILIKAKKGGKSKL
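Purified P. pyralis luciferase, 10 nM final, with Km-level 10 uM D-luciferin and 10 uM ATP in 50 mM Tris acetate pH 7.5, 10 mM Mg acetate, 0.01% Tween-20, 0.05% BSA; 6-point qHTS titration about 60 µM downward; luminescence read.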
NPC1 prom act: qHTS Assay for NPC1 Promoter Activators. Huh7 NPC1 promoter luciferase reporter, 24 h. Potency, µM (highest dose often 9.22 µM), for inactives: at the highest dose activation, actives largely listed as activators. actives 2.4% (n = 320,000). AID 485313, 2010; further: % of control where 0% means no effect; nearly all actives have a fitted effect of over 60% in size
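Huh7 reporter cells (NPC1 promoter driving luciferase) are dosed with compound for 24 h at 37 °C, 5% CO2; luciferase detection reagent is then added and luminescence measured after 10 min at ambient temperature.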
* = called active by the depositor; ? = inconclusive; / = no result shown; [ ] = dose if it differs, or a comment. This is a sample that favours compounds with a hit; in the whole collection about 7.3% have one here. The call rests on the fitted dose curve; in most records, active means well fitted curve in the direction sought with a large enough effect; inconclusive means small, poorly fitted or top-dose-only effect, or another doubt; inactive means no such curve, though single readings can be large; an effect the other way counts as inactive or inconclusive. Potency means the concentration at half of the fitted maximal effect.

SMILES	Rab9 prom act	SMN2 splice up	Luc counter	FLuc counter	NPC1 prom act
Cc1csc(NC(=O)c2cccnc2)n1	2%	/	/	-11%	-2%
Cc1cccnc1NC(=O)c1ccc2c(c1)OCO2	3%	/	/	-22%	-1%
CCOC(=O)Cc1cc(C(=O)Nc2ccc(Br)cc2)sc1-c1ccc(C)cc1	/	-24%	/	4%	/
O=C1CCC=C1C(O)c1ccccc1 (configuration not stated)	/	-6%	0%	/	/
CC(=O)Oc1cccc(C(=O)Nc2ccc3c(c2)C(=O)N(CC2CCCO2)C3=O)c1 (configuration not stated)	3%	/	/	?	22%
COc1ccc(-c2ccc(SCc3ccccn3)nn2)cc1OC	-2%	8%	-12%	?	0%
Cc1cc(C)n2ncc(/C(N)=N/OC(=O)Nc3ccc(Cl)cc3)c2n1	-3%	/	/	?	-1%
Cc1c(OCc2nn[nH]n2)ccc2c3c(c(=O)oc12)CCC(C)C3 (configuration not stated)	-4%	-8%	1%	?	23%
O=C(CNc1ccccc1)N/N=C/c1c(O)ccc2ccccc12	-25%	/	/	-16%	-25%
CCOc1ccccc1C(=O)Nc1cc2c(cc1C)n(C)c(=O)c(=O)n2C	/	/	/	1%	/
O=C(O)c1csc(-c2ccccc2)n1	-1%	/	/	4%	-2%
COc1ccc(S(=O)(=O)N2CCC(N3CCN(Cc4ccc(F)cc4)C(=O)C3=O)CC2)cc1	/	/	/	-1%	/
O=C(N/N=C/C(Br)=C\c1ccccc1)c1cccs1	1.6µM*	/	/	2.1µM*	2.2µM*
O=C(CSc1nccn1-c1cccc(Cl)c1)Nc1ccc2c(c1)OCCO2	-6%	-8%	-3%	-11%	6%
COc1cc(/C=N\Nc2nc3ccccc3[nH]2)cc(OC)c1OC	-6%	-24%	-20%	11µM*	-3%
Cc1cn2c(=O)cc(COC(=O)c3cccc(NC(=O)COc4ccccc4Cl)c3)nc2s1	/	/	/	4.8µM*	/
O=C(NCC1CCCO1)c1ccc(-c2ccccc2Cl)o1 (configuration not stated)	2.8µM*	/	/	17µM*	3.5µM*
CC(C)c1nn2c(=O)cc(COC(=O)c3ccccc3NC(=O)COc3ccccc3)nc2s1	/	/	/	21µM*	/
CCOc1ccccc1NC(=O)c1cccc(S(=O)(=O)N(Cc2ccccc2)c2ccccc2OC)c1	-3%	-17%	-1%	6%	-9%
CCCC(=O)Nc1nnc(-c2cccc(OCC)c2)s1	22%	11%	-2%	-3%	18%
Nc1c(Cl)ncnc1N/N=C/c1ccc(O)cc1	20%	/	/	13µM*	-3%
CCC(=O)Oc1ccc(-c2nc(-c3cccnc3)no2)cc1	4.5µM*	?	?	3.4µM*	4µM*
Cc1csc2c(N3CCN(C(=O)Nc4ccccc4)CC3)ncnc12	-18%	/	/	?	-1%
O=C(O)C[n+]1ccccc1	/	-12%[9.22 µM]	-2%[7.66 µM]	/	/
CCOC(=O)Nc1sc2c(c1C#N)CCC(C)C2 (configuration not stated)	3.2µM*	20%	-2%	11µM*	2.8µM*
SMILES	Rab9 prom act	SMN2 splice up	Luc counter	FLuc counter	NPC1 prom act
COc1ccc(CCNC(=O)Cn2c(-c3ccc(F)cc3)cc(C(C)=O)c2C)cc1OC	/	/	/	-5%	/
O=[N+]([O-])c1ccc2sc(SCc3nc4ccccn4c3Br)nc2c1	11%	-9%	-1%	-2%	2%
Cc1cccc(OCCn2c(SCC(N)=O)nc3ccccc32)c1	/	7%	/	4%	/
COc1ccc(Cn2c(CNS(=O)(=O)c3ccc4c(c3)CCCC4)nc3cccnc32)cc1	/	/	/	-16%	/
O=C(NC12CC3CC(CC(C3)C1)C2)c1ccc(-c2ccccc2Cl)o1	2µM*	8%	-4%	1.9µM*	1.1µM*
O=C(Nc1cc(-c2ccccc2)[nH]n1)c1ccccc1F	1.4µM*	/	/	8.5µM*	1.8µM*
CCn1c(-c2ccc(F)cc2)cnc1SCC(=O)N1CCc2ccccc21	-1%	27%	2%	?	-2%
COc1cc(/C=N/NC(=O)c2ccc3c(c2)OCCO3)cc(Br)c1O	15%	/	/	11µM*	2%
Cc1cc(C)cc(NC(=O)COC(=O)CCCC2=NS(=O)(=O)c3ccccc3N2)c1	-2%	-14%	0%	-16%	-5%
C/C(=N/NC(=O)c1cc2ccccc2cc1O)c1ccco1	1.6µM*	/	/	5.4µM*	2.8µM*
CCc1ccc2nc(N3CCN(C(=O)C(C)(C)C)CC3)sc2c1	22%	/	/	15µM*	27%
O=C(/C=C/c1ccc(O)cc1)c1ccccc1O	/	-115%	4.5µM*	/	/
COc1ccc(OC)c(NC(=O)CN(c2ccccc2OC)S(=O)(=O)c2ccc(C)cc2)c1	/	-23%	/	4%	/
O=C(COc1ccc2cc(-c3ccccc3)c(=O)oc2c1)NCC1CCC(C(=O)O)CC1 (configuration not stated)	2%	/	/	6µM*	-1%
CCN1C(=O)c2ccc(C(=O)Nc3ccc4c(c3)OCO4)cc2C1=O	16%	/	/	2.7µM*	30%
Cn1cccc1/C=N/NC(=O)c1cc2ccccc2cc1O	?	/	/	19µM*	?
CCN(CC)c1ccc(/C=C(/C#N)C(=O)NCc2ccccc2)o1	?	/	-2%	24µM*	23%
COC(=O)c1sccc1-c1ccc(C(N)=O)o1	-13%	6%	-2%	-3%	0%
CCc1ccc(OC(=O)c2cncc(Br)c2)cc1	-7%[1.84 µM]	/	/	6µM*	0%
CCOC(=O)c1cc(-c2ccccc2)n(-c2cccc(C(=O)N(C)c3ccc(C)cc3)c2)c1C	/	/	/	-16%	/
CC(C)c1nnc(NC(=O)c2cccs2)s1	2.5µM*	14µM*	-10%	13µM*	2.8µM*
Cc1ccc(C(=O)COC(=O)c2cccc(NC(=O)c3ccc(Cl)cc3Cl)c2)cc1	/	?	/	0.85µM*	/
CC(C)(C)c1ccc(OCc2cnc(Cl)s2)cc1	?	3%	-7%	13µM*	17%
Cc1cccc(NC(=O)Cn2cc(C(=O)C3CCCCC3)c3ccccc32)c1	/	-8%	/	-2%	/
COc1cc(NC(=S)N2CCN(C(c3ccccc3)c3ccccc3)CC2)cc(OC)c1	-14%	13µM*	1%	-2%	2%
Cc1ccc(C(=O)OCC(=O)N2CCNC2=O)c(C)c1	?	/	/	21µM*	?
Cc1ccc(-c2nc(-c3ccccc3)no2)cc1	1.3µM*	8%	-29%	0.21µM*	1µM*
COc1ccc2nc(NC(C)=O)sc2c1	2.5µM*	14µM*	-9%	12µM*	2.2µM*
COc1ccccc1CNc1ncnc2c1cnn2-c1ccccc1	3%	/	/	?	17%
